The record followed here is PubChem BioAssay AID488789 (Broad Institute, 2010).

Measured potencies and affinities stand elsewhere. Inconclusive results are not listed. A number with no mark means an inactive call.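 How the source made its calls: active means samples whose fitted half-maximal inhibition concentration is no more than ten times the top valid dose tested; inconclusive means flat response between -70 and -30, or invalid curve fit; inactive means flat within 30 of zero, potency above limit, or signal rising.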

For the assay, the target named is Trypsin (Sus scrofa) (UniProt P00761). The assay is described as follows: trypsin protease activity blockade – biochemical, quenched peptide fluorescence, cherry-pick, selectivity assay for Rce1 protease inhibitor project, dose response (AID 488789). The settings on record: porcine trypsin, quenched peptide cleavage fluorescence; series mostly up to 10 µM; activity change, negative = inhibition: at the top concentration.
Sequence of Trypsin (Sus scrofa) (P00761 whole entry, looked up): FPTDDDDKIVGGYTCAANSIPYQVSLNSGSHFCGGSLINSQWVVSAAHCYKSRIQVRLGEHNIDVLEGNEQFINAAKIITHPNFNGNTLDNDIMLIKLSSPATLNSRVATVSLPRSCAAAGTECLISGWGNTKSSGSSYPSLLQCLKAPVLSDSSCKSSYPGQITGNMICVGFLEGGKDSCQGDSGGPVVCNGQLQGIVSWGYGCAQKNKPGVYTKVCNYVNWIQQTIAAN
For `CC1CCC/C(=C\Nc2ccccc2C(=O)O)C1=O` (stereo not drawn), the “activity change, negative = inhibition” value is 8.07%.
Regarding `COC(C[C@@H](O)C[C@H](O)[C@H](C)OCc1ccccc1)OC`, the “activity change, negative = inhibition” value is 6.39%.
In the case of `Cn1c(CCNS(=O)(=O)c2ccccc2)nnc1SCc1cccnc1`, the “activity change, negative = inhibition” value is 5.5%.
The value for `CCOC(=O)c1c(NC(=O)COc2ccccc2F)sc2c1CC(C)(C)NC2(C)C` was 0.00696%.
In the case of `O=C(C1=C[C@@H](C2CC2)C[C@@H](OCc2ccc(CO)cc2)O1)N1CCN(Cc2ccccc2)CC1`, the “activity change, negative = inhibition” value was 7.29%.
Under `CCC1CCCCN1C(=O)NC(=O)c1ccccc1` (stereo not drawn) stands 10.3%; under `COc1ccc(CC(=O)OCC(=O)Nc2ccc(Br)cc2)cc1`, 11.8%; under `CCCCn1c(=O)[nH]c(=O)c2c1nc(-c1ccc(OC)c(Br)c1)n2CC(C)C`, 11.2%.
On to `CC(C)c1ccc(/C=C2\SC(=S)N(CCC(=O)NCCCn3ccnc3)C2=O)cc1`, for which the “activity change, negative = inhibition” value was 26.8%.
Under `O=C(N/N=C/C1CC=CCC1)c1ccc(O)cc1O` (stereo not drawn) stands 7.39%; under `Cc1c(Cl)c([N+](=O)[O-])nn1CC(=O)N1CCCc2ccccc21`, 3.75%; under `CCCC(=O)N1CCN(c2ccc(NC(=O)c3cc4ccccc4o3)cc2Cl)CC1`, -6.19%.
Take `N=c1c(C(=O)NCc2ccc(F)cc2)cc2c(=O)n3ccccc3nc2n1Cc1cccnc1`: the “activity change, negative = inhibition” value was 37.3%.
The value for `COC(C/C=C/[C@H](O)[C@@H](C)OCc1ccccc1)OC` was 3.98%.
Regarding `O=S(=O)(CC(CN1CCOCC1)N1CCOCC1)c1ccccc1` (stereo not drawn), the “activity change, negative = inhibition” value was 1.85%.
Consider `Nc1nc2n[nH]nc2c(=O)[nH]1`, for which the “activity change, negative = inhibition” value is 8.03%.
For the compound `O=S(=O)(c1ccccc1)c1nc(-c2ccco2)oc1N1CCCCC1`, the “activity change, negative = inhibition” value is 3.48%.
In the case of `Nc1c(Cl)cc(C2=NCCn3nc4cc(C(F)(F)F)ccc4c32)cc1Cl`, the “activity change, negative = inhibition” value was 5.69%.
For `Cc1ccc(NS(=O)(=O)c2ccc(NC(=O)N3CCCCC3)cc2)cc1`, the “activity change, negative = inhibition” value is -2.65%.
Under `Cc1nc(N2CCOCC2)c2cc(-c3ccccc3)sc2n1` stands 7.9%.
As for `CC(=O)N1c2ccc([N+](=O)[O-])cc2NC(=O)CC1C` (stereo not drawn), the “activity change, negative = inhibition” value was 3.92%.
The value for `Cc1ccc2c(c1)sc[n+]2Cc1ccccc1` was 3.87%; that for `COc1cc2c(cc1OC)C(C)=NC1(CCCCC1)C2` was -10.1%; that for `CN(C)CCCN(C(=O)c1cc(-c2cccs2)nc2ccccc12)c1nc2ccc(F)cc2s1` was -3.8%.
The value for `CCN(C(=O)COC(=O)c1cc(-c2cccs2)nc2ccccc12)C1CCS(=O)(=O)C1` (stereo not drawn) was 7.15%; that for `COC(=O)Cn1c(CCC(=O)O)ccc1-c1ccccc1` was -7.92%.
Turning to `COC(=O)C(Cc1ccccc1)OS(N)(=O)=O` (stereo not drawn), the “activity change, negative = inhibition” value is 18.6%.
For the compound `O=C(Nc1ccc(F)cc1)Oc1ccccc1N1CCOCC1`, the “activity change, negative = inhibition” value is -3.6%.
Take `CCn1nnnc1SCC(=O)Nc1nc(C)c(C)s1`: the “activity change, negative = inhibition” value was -2.28%.
Under `COc1cc(-c2nc3ccccn3c2/N=C/c2ccccc2)ccc1O` stands -1.21%; under `CN1CCN(CCCNC(=O)c2cc3c(-c4ccc(Cl)cc4)nn(C)c3s2)CC1`, -4.72%; under `COc1ccc2[nH]c(C(=O)NCCCn3ccnc3)cc2c1`, 10.5%.
With `CN1c2ccc(C=O)c3c(C=O)ccc(c23)N(C)C1(C)C`, the “activity change, negative = inhibition” value is 7.96%.
The value for `Cc1ccc2nc(N(CCN(C)C)C(=O)c3ccc4ccccc4c3)sc2c1` was 6.43%; that for `CN(C)C(=O)COc1ccc2ccc(=O)oc2c1` was -6.92%; that for `CCCCCCCCCCOC(=O)Cn1c(COc2ccc(C)cc2)[n+](C)c2ccccc21` was 0.202%.
`CN(C)S(=O)(=O)c1ccc(NC(=O)/C=C/c2ccccc2Cl)cc1`: the “activity change, negative = inhibition” value was 2.22%.
As for `NCCCn1c(C(=O)c2cc(Cl)c(N)c(Cl)c2)c2ccc(C(F)(F)F)cc2[n+]1[O-]`, the “activity change, negative = inhibition” value was 3.83%.
